Results on 56 compounds are retold here after ChEMBL document CHEMBL4513216, “Probing the Open Global Health Chemical Diversity Library for Multistage-Active Starting Points for Next-Generation Antimalarials” (ACS Infect Dis, 2020).

Hit rate of the full screen: of about 69,000 compounds, about 8,600 (12%) showed an effect of 50% or more. What follows is part of a selection rich in strong results, with near analogues and random picks from the rest.

The assay deals with Plasmodium berghei. As to the kind of experiment: Screen against P. berghei liver stage (PbLuc), transformed with Luciferase, at 10uM. To be noted: tested at 10 uM. Type of assay: functional, HepG2.
On to `Cc1ccc(-c2cc(C(=O)NCCN3CCCS3(=O)=O)[nH]n2)o1`, for which the INHIBITION is -7.25%.
As for `CS(=O)(=O)N1Cc2nc(C(=O)NCc3ccccc3)oc2C1`, the figure is 24.6%.
As for `O=C(NCC1CC1)c1cc2c(s1)CCN2c1ncccn1`, the figure is 75.6%; as for `COc1ccc2cc(CN(C)CCN3CCCCC3=O)c(=O)[nH]c2c1`, -15.1%; as for `CCn1cnnc1CNC(=O)N1CCC(OCc2ccccc2)CC1`, 23.4%.
For `O=C(NC[C@H]1OC[C@@H](NC2CCC2)[C@@H]1O)c1cccs1`, the INHIBITION is listed as 18.4%.
Next, `Cc1csc([C@H]2C[C@H]3CN(Cc4cc(C)on4)CC[C@@H]3O2)n1`: 46.6%.
Regarding `COc1ccc(CN2C[C@@H]3COC[C@H](N4CCN(C)CC4)[C@@H]3C2)cc1`, the INHIBITION is listed as 40.4%.
For `O=C1NCCN(C(=O)c2cn3ccsc3n2)C1Cc1ccccc1` (stereo unspecified), the INHIBITION stood at 54.5%.
Regarding `CCN(CC)Cc1ccc(C(=O)NC2CCc3cc(Cl)ccc32)o1` (stereo unspecified), the INHIBITION is recorded as 50.5%.
Take `CC1CN(C)CCN1C(=O)Nc1nc(-c2cccn2C)cs1` (stereo unspecified): the INHIBITION was 47%.
Next, `CSc1ncccc1C(=O)N1C[C@@H]2CC[C@H]1CN(C(C)=O)C2`: -31.1%.
With `NC(=O)c1cnc2n1CCN(C(=O)c1ccc(Cn3cccc3)cc1)C2`, the INHIBITION was 15.5%.
Consider `CCOCCCC(=O)NCc1ccc(N2CCCCC2)cc1`, for which the INHIBITION is listed as 42.7%.
In the case of `CCCn1c(N2CCCC2)nc2c(C)nn(C)c2c1=O`, the INHIBITION was 44.05%.
Next, `CCN(CC)CC(=O)N1CCN(CCc2ccncc2)CC1`: 52.6%.
As for `Cc1nc(C(=O)N2CC[C@@]3(C[C@@H](NS(C)(=O)=O)CCO3)C2)cs1`, the figure is 62.5%; as for `Cc1cccc(CN2CC3(CCN(Cc4ccco4)CC3)OCC2=O)n1`, -16.2%; as for `c1cncc(CN(Cc2ccc3c(c2)OCCO3)CC2CCCO2)c1` (stereo unspecified), -2.98%.
Consider `COC(=O)C(NC(=O)C1CC1)c1cc(F)ccc1F` (stereo unspecified), for which the INHIBITION stood at 29.4%.
For the compound `CC(O)CN1CCC(CNCc2cccc(Cl)c2)CC1` (stereo unspecified), the INHIBITION was 24%.
As for `CC1c2ncc(COCc3ccccn3)n2CCN1C1CCCC1` (stereo unspecified), the figure is 37.8%.
`CC(NC(=O)NCCc1ccc(Cl)s1)c1ccccn1` (stereo unspecified): the INHIBITION is -12.1%.
On to `CN(C(=O)C(c1c(F)cccc1Cl)N(C)C)c1nccs1` (stereo unspecified), for which the INHIBITION turned out to be 66.5%.
As for `COc1cccc(CN(C)C(=O)CN2CCN(CCO)CC2)c1`, the figure is 13.7%; as for `Cc1nn(C)c(C)c1CN1CCCC(c2ccc(C(=O)O)cc2)C1` (stereo unspecified), 6.88%; as for `c1ccc(CCN2CCN(C3CCOC4(CCOCC4)C3)CC2)cc1` (stereo unspecified), 36.8%.
With `Cn1cc(C2COC3(CCN(C(=O)c4ccccn4)CC3)C2)cn1` (stereo unspecified), the INHIBITION is listed as 42.7%.
Next, `O=C(c1cncc(F)c1)N1CCC(c2ncc[nH]2)CC1`: 31.2%; `Cc1cc(C)n(CCCN(CCN2CCOCC2)Cc2ccco2)n1`: 7.6%; `CN1CCOC(CNCc2coc(-c3ccccc3Cl)n2)C1` (stereo unspecified): 16.8%.
Consider `Cc1cc(C)nc(N2CC[C@H](Oc3ccccc3F)[C@@H](O)CC2)n1`, for which the INHIBITION came out at 42.6%.
For the compound `Cc1nc(CN2CCCC(C)(CO)C2)no1` (stereo unspecified), the INHIBITION turned out to be 68.1%.
Consider `CCCc1noc(C2CCN(S(=O)(=O)c3cccs3)CC2)n1`, for which the INHIBITION is recorded as 4.97%.
On to `CN(C)Cc1cccc(-c2cccnc2C(=O)NCC2CC2)c1`, for which the INHIBITION stood at 18.4%.
For the compound `CCc1cc(CN2CCCCC2c2ccc(F)cc2)on1` (stereo unspecified), the INHIBITION amounted to 65.7%.
In the case of `Cc1ccc(S(=O)(=O)N2CC[C@@H]3C[C@H](NC(=O)c4ccncc4)[C@@H]32)cc1`, the INHIBITION is 20.4%.
Take `CC(C)c1nc(CN2CCN(C(=O)CC3CCCCC3)CC2)no1`: the INHIBITION is reported as -3.21%.
Regarding `O=C(O)c1ncccc1N1CCCCC1`, the INHIBITION worked out at 6.83%.
As for `c1cc(-c2nccn2CCc2nc3c(s2)CCC3)ccn1`, the INHIBITION stood at 11.6%.
For the compound `CCC1=NC(SCC(=O)c2ccc(OC)cc2)c2cc(CC)sc2N1` (stereo unspecified), the INHIBITION is on record as 36.6%.
On to `CC(C)c1cc(-c2cnn(C)c2C2CC2)c(C#N)c(N)n1`, for which the INHIBITION is on record as -14.3%.
Consider `Cc1nc(CN(C)C(=O)NC(C)c2ccc3c(c2)OCCO3)cs1` (stereo unspecified), for which the INHIBITION amounted to 31.2%.
Regarding `CCc1cc(O)n2nc(C3CCCN3C(=O)c3ccccn3)cc2n1` (stereo unspecified), the INHIBITION came to 18.85%.
Take `CNC(=O)[C@@H](c1ccccc1OC)N1CCC[C@H]1C(=O)N1CCC1`: the INHIBITION was determined as -37.8%.
For `COCC1CN(C(=O)Cc2ccccn2)Cc2c1cnn2CC1CC1` (stereo unspecified), the INHIBITION was found to be 15.9%.
For the compound `Cc1noc(CN(C)Cc2cnc(N3CCOCC3)nc2)n1`, the INHIBITION worked out at 20.1%.
`O=C(c1cscn1)N1C[C@H]2CCC[C@@]2(COCc2ccccn2)C1`: the INHIBITION is 64.7%.
In the case of `O=C1NCC(C(=O)Nc2ncc(Cc3ccc(F)cc3)s2)N1` (stereo unspecified), the INHIBITION turned out to be 26.5%.
`O=C(c1cccnc1)N1CCc2c(nc(N3CCCC3)[nH]c2=O)C1`: the INHIBITION amounted to 46%.
Regarding `COCCN(C)Cc1ccc(OC)c(OC(F)F)c1`, the INHIBITION is recorded as 26.8%.
Turning to `Cc1cc(Cc2ccc(F)cc2)cc(C2CCCNC2)n1` (stereo unspecified), the INHIBITION is listed as 32.3%.
Next, `CN(CCCSc1ccccc1)C(=O)Cn1ncc(N(C)C)cc1=O`: 31.7%; `COCCN(Cc1cccnc1)S(=O)(=O)c1cc(C)ccc1F`: 59.4%; `O=C1CCC(C(=O)Nc2cnn(-c3ccccc3Br)c2)N1` (stereo unspecified): 47%.
As to `Nc1ccnc(CNc2cc(F)ccc2OCC2CCCO2)n1` (stereo unspecified), the INHIBITION worked out at 54.4%.
